Reference: PubChem BioAssay AID1159580 (chemical genetic matrix, 2015)
The whole screen tested about 5,500 compounds, of which about 2,000 (36%) were called active. Roughly 18% stayed inconclusive and do not appear here. Cut-off read from the data, not from the text of the source: active = normalized growth mostly below about 0.91 (no sharp cut-off); inconclusive = no clear call, values can overlap the other calls; inactive = mostly above about 0.92. Some of the results follow.

Experiment: chemical genetic growth profiling, strain panel (AID 1159580);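 note: tested at 20 µM; growth read once vehicle control cultures reached saturation at 30 °C; 1 = growth at the plate median or of vehicle wells; lower values mean less growth of the strain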
Settings: growth OD

Measured: normalized growth

CC(=O)OCC(OC(C)=O)C(OC(C)=O)C(OC(C)=O)C(OC(C)=O)C(COC(C)=O)OC(C)=O (stereo not given)
inactive: S. cerevisiae deletion strains, locus YAL021C, strain ccr4, stronger effect = lower value 0.998 | S. cerevisiae deletion strains, locus YAL026C, strain drs2, stronger effect = lower value 0.993 | S. cerevisiae deletion strains, locus YAL030W, strain snc1, stronger effect = lower value 0.994 | S. cerevisiae deletion strains, locus YBL061C, strain skt5, stronger effect = lower value 0.985 | S. cerevisiae deletion strains, locus YBR009C, strain hhf1, stronger effect = lower value 0.994 | S. cerevisiae deletion strains, locus YBR021W, strain FUR4, stronger effect = lower value 1.01 | S. cerevisiae deletion strains, locus YBR023C, strain chs3, stronger effect = lower value 0.99 | S. cerevisiae deletion strains, locus YBR171W, strain sec66, stronger effect = lower value 0.985 | S. cerevisiae deletion strains, locus YBR229C, strain ROT2, stronger effect = lower value 0.996 | S. cerevisiae deletion strains, locus YBR231C, strain swc5, stronger effect = lower value 0.989 | S. cerevisiae deletion strains, locus YBR279W, strain paf1, stronger effect = lower value 0.994 | S. cerevisiae deletion strains, locus YCL011C, strain gbp2, stronger effect = lower value 0.996 | S. cerevisiae deletion strains, locus YCL016C, strain dcc1, stronger effect = lower value 0.994 | S. cerevisiae deletion strains, locus YCL029C, strain bik1, stronger effect = lower value 0.984 | S. cerevisiae deletion strains, locus YCL061C, strain MRC1, stronger effect = lower value 0.992 | S. cerevisiae deletion strains, locus YCL069W, strain vba3, stronger effect = lower value 0.999 | S. cerevisiae deletion strains, locus YCR088W, strain abp1, stronger effect = lower value 0.991 | S. cerevisiae deletion strains, locus YDL005C, strain med2, stronger effect = lower value 0.989 | S. cerevisiae deletion strains, locus YDL035C, strain GPR1, stronger effect = lower value 1.07 | S. cerevisiae deletion strains, locus YDL040C, strain nat1, stronger effect = lower value 0.98 | S. cerevisiae deletion strains, locus YDL074C, strain BRE1, stronger effect = lower value 1.09 | S. cerevisiae deletion strains, locus YDL101C, strain DUN1, stronger effect = lower value 1 | S. cerevisiae deletion strains, locus YDL185W, strain tfp1, stronger effect = lower value 0.991 | S. cerevisiae deletion strains, locus YDL192W, strain arf1, stronger effect = lower value 1.02 | S. cerevisiae deletion strains, locus YDR001C, strain nth1, stronger effect = lower value 0.99 | S. cerevisiae deletion strains, locus YDR069C, strain doa4, stronger effect = lower value 0.986 | S. cerevisiae deletion strains, locus YDR101C, strain arx1, stronger effect = lower value 1.01 | S. cerevisiae deletion strains, locus YDR137W, strain rgp1, stronger effect = lower value 1.01 | S. cerevisiae deletion strains, locus YDR150W, strain NUM1, stronger effect = lower value 1.01 | S. cerevisiae deletion strains, locus YDR159W, strain sac3, stronger effect = lower value 0.979 | S. cerevisiae deletion strains, locus YDR162C, strain NBP2, stronger effect = lower value 1.03 | S. cerevisiae deletion strains, locus YDR195W, strain ref2 0.943 | S. cerevisiae deletion strains, locus YDR297W, strain sur2, stronger effect = lower value 0.992 | S. cerevisiae deletion strains, locus YDR318W, strain mcm21, stronger effect = lower value 0.999 | S. cerevisiae deletion strains, locus YDR334W, strain swr1, stronger effect = lower value 0.983 | S. cerevisiae deletion strains, locus YDR335W, strain msn5, stronger effect = lower value 0.986 | S. cerevisiae deletion strains, locus YDR388W, stronger effect = lower value 0.983 | S. cerevisiae deletion strains, locus YDR392W, strain spt3, stronger effect = lower value 0.99 | S. cerevisiae deletion strains, locus YDR502C, strain sam2, stronger effect = lower value 0.998 | S. cerevisiae deletion strains, locus YEL003W, strain gim4, stronger effect = lower value 0.993 | S. cerevisiae deletion strains, locus YEL037C, strain rad23, stronger effect = lower value 0.989 | S. cerevisiae deletion strains, locus YEL061C, strain CIN8 (second series), stronger effect = lower value 0.979 | S. cerevisiae deletion strains, locus YER015W, strain faa2, stronger effect = lower value 0.992 | S. cerevisiae deletion strains, locus YER016W, strain bim1, stronger effect = lower value 0.988 | S. cerevisiae deletion strains, locus YER110C, stronger effect = lower value 0.963 | S. cerevisiae deletion strains, locus YER111C, strain swi4, stronger effect = lower value 0.985 | S. cerevisiae deletion strains, locus YER155C, strain BEM2 (second series), stronger effect = lower value 0.981 | S. cerevisiae deletion strains, locus YER155C, strain BEM2, stronger effect = lower value 0.972 | S. cerevisiae deletion strains, locus YER167W, strain BCK2, stronger effect = lower value 1.01 | S. cerevisiae deletion strains, locus YFR010W, strain ubp6, stronger effect = lower value 0.989 | S. cerevisiae deletion strains, locus YGL078C, strain dbp3, stronger effect = lower value 0.976 | S. cerevisiae deletion strains, locus YGL086W, strain mad1, stronger effect = lower value 1 | S. cerevisiae deletion strains, locus YGL167C, strain pmr1, stronger effect = lower value 0.998 | S. cerevisiae deletion strains, locus YGL173C, strain kem1, stronger effect = lower value 0.991 | S. cerevisiae deletion strains, locus YGL227W, strain vid30, stronger effect = lower value 0.99 | S. cerevisiae deletion strains, locus YGL240W, strain doc1, stronger effect = lower value 0.998 | S. cerevisiae deletion strains, locus YGL248W, strain PDE1, stronger effect = lower value 1.03 | S. cerevisiae deletion strains, locus YGL253W, strain hxk2, stronger effect = lower value 0.984 | S. cerevisiae deletion strains, locus YGR078C, strain PAC10, stronger effect = lower value 1.02 | S. cerevisiae deletion strains, locus YGR135W, strain pre9, stronger effect = lower value 0.964 | S. cerevisiae deletion strains, locus YGR252W, strain gcn5, stronger effect = lower value 0.996 | S. cerevisiae deletion strains, locus YHR013C, strain ard1, stronger effect = lower value 0.964 | S. cerevisiae deletion strains, locus YHR027C, strain rpn1, stronger effect = lower value 0.995 | S. cerevisiae deletion strains, locus YHR030C, strain SLT2, stronger effect = lower value 1.01 | S. cerevisiae deletion strains, locus YHR079C, strain IRE1 (second series), stronger effect = lower value 0.987 | S. cerevisiae deletion strains, locus YHR094C, strain hxt1, stronger effect = lower value 0.987 | S. cerevisiae deletion strains, locus YHR129C, strain ARP1, stronger effect = lower value 1 | S. cerevisiae deletion strains, locus YHR142W, strain chs7, stronger effect = lower value 0.983 | S. cerevisiae deletion strains, locus YHR200W, strain rpn10, stronger effect = lower value 0.986 | S. cerevisiae deletion strains, locus YIL066C, strain RNR3, stronger effect = lower value 1.02 | S. cerevisiae deletion strains, locus YIL073C, strain SPO22, stronger effect = lower value 1.06 | S. cerevisiae deletion strains, locus YIL125W, strain kgd1, stronger effect = lower value 0.976 | S. cerevisiae deletion strains, locus YIR030C, strain dcg1, stronger effect = lower value 0.978 | S. cerevisiae deletion strains, locus YJL092W, strain hpr5, stronger effect = lower value 0.998 | S. cerevisiae deletion strains, locus YJL095W, strain BCK1 (second series), stronger effect = lower value 0.985 | S. cerevisiae deletion strains, locus YJL095W, strain BCK1, stronger effect = lower value 1.05 | S. cerevisiae deletion strains, locus YJL115W, strain asf1, stronger effect = lower value 0.975 | S. cerevisiae deletion strains, locus YJL129C, strain trk1, stronger effect = lower value 0.988 | S. cerevisiae deletion strains, locus YJL134W, strain LCB3, stronger effect = lower value 1 | S. cerevisiae deletion strains, locus YJL154C, strain vps35, stronger effect = lower value 0.986 | S. cerevisiae deletion strains, locus YJL164C, strain tpk1, stronger effect = lower value 0.986 | S. cerevisiae deletion strains, locus YJL166W, strain qcr8, stronger effect = lower value 0.993 | S. cerevisiae deletion strains, locus YJL168C, strain set2, stronger effect = lower value 0.98 | S. cerevisiae deletion strains, locus YJL187C, strain SWE1 (second series), stronger effect = lower value 1.02 | S. cerevisiae deletion strains, locus YJL187C, strain SWE1, stronger effect = lower value 1 | S. cerevisiae deletion strains, locus YJR043C, strain POL32, stronger effect = lower value 1.07 | S. cerevisiae deletion strains, locus YKL009W, strain mrt4, stronger effect = lower value 1.01 | S. cerevisiae deletion strains, locus YKL068W, stronger effect = lower value 0.995 | S. cerevisiae deletion strains, locus YKL085W, strain MDH1 (second series), stronger effect = lower value 0.992 | S. cerevisiae deletion strains, locus YKL085W, strain MDH1, stronger effect = lower value 0.992 | S. cerevisiae deletion strains, locus YKL160W, strain elf1, stronger effect = lower value 0.997 | S. cerevisiae deletion strains, locus YKR001C, strain vps1, stronger effect = lower value 1.04 | S. cerevisiae deletion strains, locus YKR026C, strain gcn3, stronger effect = lower value 0.999 | S. cerevisiae deletion strains, locus YKR091W, strain srl3, stronger effect = lower value 0.991 | S. cerevisiae deletion strains, locus YLL001W, strain dnm1, stronger effect = lower value 0.989 | S. cerevisiae deletion strains, locus YLL026W, stronger effect = lower value 0.994 | S. cerevisiae deletion strains, locus YLL041C, strain sdh2, stronger effect = lower value 0.995 | S. cerevisiae deletion strains, locus YLR027C, strain aat2, stronger effect = lower value 0.995 | S. cerevisiae deletion strains, locus YLR039C, strain RIC1, stronger effect = lower value 1.2 | S. cerevisiae deletion strains, locus YLR058C, strain SHM2, stronger effect = lower value 1.02 | S. cerevisiae deletion strains, locus YLR102C, strain apc9, stronger effect = lower value 0.975 | S. cerevisiae deletion strains, locus YLR221C, strain rsa3, stronger effect = lower value 0.999 | S. cerevisiae deletion strains, locus YLR258W, strain gsy2, stronger effect = lower value 0.994 | S. cerevisiae deletion strains, locus YLR262C, strain YPT6 (second series), stronger effect = lower value 1.01 | S. cerevisiae deletion strains, locus YLR268W, strain sec22, stronger effect = lower value 1.04 | S. cerevisiae deletion strains, locus YLR320W, strain mms22, stronger effect = lower value 0.992 | S. cerevisiae deletion strains, locus YLR330W, strain CHS5, stronger effect = lower value 1 | S. cerevisiae deletion strains, locus YLR342W, strain FKS1, stronger effect = lower value 0.987 | S. cerevisiae deletion strains, locus YLR357W, strain rsc2, stronger effect = lower value 0.982 | S. cerevisiae deletion strains, locus YLR370C, strain arc18, stronger effect = lower value 0.99 | S. cerevisiae deletion strains, locus YLR371W, strain rom2, stronger effect = lower value 0.989 | S. cerevisiae deletion strains, locus YLR384C, strain iki3, stronger effect = lower value 1 | S. cerevisiae deletion strains, locus YLR418C, strain cdc73, stronger effect = lower value 1.01 | S. cerevisiae deletion strains, locus YML016C, strain PPZ1, stronger effect = lower value 1.01 | S. cerevisiae deletion strains, locus YML032C, strain rad52, stronger effect = lower value 0.993 | S. cerevisiae deletion strains, locus YML120C, strain ndi1, stronger effect = lower value 0.985 | S. cerevisiae deletion strains, locus YML124C, strain tub3, stronger effect = lower value 0.99 | S. cerevisiae deletion strains, locus YMR058W, strain fet3, stronger effect = lower value 0.994 | S. cerevisiae deletion strains, locus YMR078C, strain ctf18, stronger effect = lower value 0.981 | S. cerevisiae deletion strains, locus YMR125W, strain sto1, stronger effect = lower value 0.975 | S. cerevisiae deletion strains, locus YMR129W, stronger effect = lower value 0.991 | S. cerevisiae deletion strains, locus YMR205C, strain PFK2, stronger effect = lower value 0.985 | S. cerevisiae deletion strains, locus YMR223W, strain ubp8, stronger effect = lower value 0.993 | S. cerevisiae deletion strains, locus YMR231W, strain pep5, stronger effect = lower value 1 | S. cerevisiae deletion strains, locus YMR307W, strain GAS1, stronger effect = lower value 1.09 | S. cerevisiae deletion strains, locus YNL067W, strain RPL9B, stronger effect = lower value 1.01 | S. cerevisiae deletion strains, locus YNL071W, strain lat1, stronger effect = lower value 0.99 | S. cerevisiae deletion strains, locus YNL128W, strain TEP1, stronger effect = lower value 1 | S. cerevisiae deletion strains, locus YNL209W, strain ssb2, stronger effect = lower value 0.998 | S. cerevisiae deletion strains, locus YNL233W, strain BNI4, stronger effect = lower value 1.03 | S. cerevisiae deletion strains, locus YNL248C, strain rpa49, stronger effect = lower value 1.01 | S. cerevisiae deletion strains, locus YNL250W, strain rad50, stronger effect = lower value 0.978 | S. cerevisiae deletion strains, locus YNL271C, strain bni1, stronger effect = lower value 0.998 | S. cerevisiae deletion strains, locus YNL298W, strain CLA4, stronger effect = lower value 0.987 | S. cerevisiae deletion strains, locus YNL307C, strain MCK1, stronger effect = lower value 0.977 | S. cerevisiae deletion strains, locus YNL322C, strain KRE1 (second series), stronger effect = lower value 0.993 | S. cerevisiae deletion strains, locus YNR049C, strain mso1, stronger effect = lower value 0.975 | S. cerevisiae deletion strains, locus YNR052C, strain pop2, stronger effect = lower value 0.962 | S. cerevisiae deletion strains, locus YOL006C, strain TOP1, stronger effect = lower value 1.27 | S. cerevisiae deletion strains, locus YOL012C, strain htz1 1.05 | S. cerevisiae deletion strains, locus YOL147C, strain pex11, stronger effect = lower value 0.997 | S. cerevisiae deletion strains, locus YOR001W, strain rrp6, stronger effect = lower value 0.997 | S. cerevisiae deletion strains, locus YOR061W, strain CKA2, stronger effect = lower value 0.997 | S. cerevisiae deletion strains, locus YOR069W, strain VPS5, stronger effect = lower value 1.01 | S. cerevisiae deletion strains, locus YOR070C, strain gyp1, stronger effect = lower value 0.99 | S. cerevisiae deletion strains, locus YOR080W, strain dia2, stronger effect = lower value 0.985 | S. cerevisiae deletion strains, locus YOR083W, strain WHI5, stronger effect = lower value 0.995 | S. cerevisiae deletion strains, locus YOR106W, strain vam3, stronger effect = lower value 0.989 | S. cerevisiae deletion strains, locus YOR136W, strain idh2, stronger effect = lower value 0.973 | S. cerevisiae deletion strains, locus YOR144C, strain elg1, stronger effect = lower value 0.975 | S. cerevisiae deletion strains, locus YOR184W, strain ser1, stronger effect = lower value 1.06 | S. cerevisiae deletion strains, locus YOR265W, strain rbl2, stronger effect = lower value 0.983 | S. cerevisiae deletion strains, locus YOR270C, strain vph1, stronger effect = lower value 0.981 | S. cerevisiae deletion strains, locus YOR290C, strain snf2, stronger effect = lower value 0.978 | S. cerevisiae deletion strains, locus YOR316C, strain cot1, stronger effect = lower value 0.987 | S. cerevisiae deletion strains, locus YPL051W, strain arl3, stronger effect = lower value 0.995 | S. cerevisiae deletion strains, locus YPL078C, strain atp4, stronger effect = lower value 0.993 | S. cerevisiae deletion strains, locus YPL106C, strain sse1, stronger effect = lower value 1.01 | S. cerevisiae deletion strains, locus YPL240C, strain hsp82, stronger effect = lower value 0.996 | S. cerevisiae deletion strains, locus YPR119W, strain clb2, stronger effect = lower value 0.989 | S. cerevisiae deletion strains, locus YPR141C, strain kar3, stronger effect = lower value 0.997 | S. cerevisiae deletion strains, locus YPR163C, strain tif3, stronger effect = lower value 0.998 | S. cerevisiae deletion strains, locus YPR167C, strain met16, stronger effect = lower value 0.962 | S. cerevisiae deletion strains, strain wtn01, stronger effect = lower value 1.03 | S. cerevisiae strains, strain wild type, stronger effect = lower value 1.04
